The text below walks through data of the OligoGym collection.
Also: reference of the scale not given here.

The first assay has as its target RYR2. The experiment in a line: pooled miR-30 sensor sort-seq; sequence = guide strand. As to conditions: shRNA.
The sequence TAGTACATAGTGAACTGCGATG returned a sensor-assay potency score (higher = more potent) of -0.997.

As for TAAATCACTGTTTCCATCCAGA, the sensor-assay potency score (higher = more potent) was 0.11.

TAAGTTGTAATTGCGCTCCTGT registered a sensor-assay potency score (higher = more potent) of 0.62.

Take TTTTATTGTAGAATTTTCGGAA: the sensor-assay potency score (higher = more potent) was -0.252.

TTTAGTAGCTTCTTTGTCTTTG gave a sensor-assay potency score (higher = more potent) of 0.401.

As to TTGCAGTCCACAACCAGCCAAA, the sensor-assay potency score (higher = more potent) was -1.35.

On to TATGCTATGATTTTCTTCCAGA, for which the sensor-assay potency score (higher = more potent) is -0.61.

TTCAGTGTGAACATCATGGTGT came in with a sensor-assay potency score (higher = more potent) of 0.656.

Consider TTCACTTGAACTTCTCGTGGGG, for which the sensor-assay potency score (higher = more potent) stood at 0.903.

The sequence TTTTGTACTCGGTTCCACCTGA gave a sensor-assay potency score (higher = more potent) of 0.606.

The target in another assay is S100A11. The description is as above. As to conditions: shRNA.
ATCTAGCTGACCATCACTGTTG: the sensor-assay potency score (higher = more potent) is -0.625.

As for TTGTGAAGGCAGCTAGTTCTGT, the sensor-assay potency score (higher = more potent) was -0.251.

Regarding AATTCTGAGAAATCTAGCTGAC, the sensor-assay potency score (higher = more potent) is -0.15.

As to TAGTTCTGTATTCATGAAGCTT, the sensor-assay potency score (higher = more potent) was -0.971.

In turn, TTCTGGTTCTTTGTGAAGGCAG showed a sensor-assay potency score (higher = more potent) of -0.487.

TCCAGTTTCTTCATCATGCGGT gave a sensor-assay potency score (higher = more potent) of -0.21.

As to AAATTCTGAGAAATCTAGCTGA, the sensor-assay potency score (higher = more potent) turned out to be 0.4.

As for AGTGTAGTTATAACCATCCTTT, the sensor-assay potency score (higher = more potent) is -1.48.

For TATAACCATCCTTTCCAGCATA, the sensor-assay potency score (higher = more potent) was -1.17.

Consider AAGCTTAGGAACTCTGTCTTGG, for which the sensor-assay potency score (higher = more potent) came to 0.352.

Sequence ATCCTTTCCAGCATACTTCTGG returned a sensor-assay potency score (higher = more potent) of -0.568.

The target of another assay is S100A4. Described as above. The note with it: shRNA.
Regarding TTTATTGAACTTGCTCAGCATC, the sensor-assay potency score (higher = more potent) is -1.33.

Take TAGTTCTGACTTGTTGAGCTTG: the sensor-assay potency score (higher = more potent) is -0.701.

As to TCAGCTTCTGGAAAGCAGCTTC, the sensor-assay potency score (higher = more potent) is 0.395.

For the sequence TTCGTTACACATCATGGCGATG, the sensor-assay potency score (higher = more potent) was -1.19.

Regarding TTGCTCAGCATCAAGCACGTGT, the sensor-assay potency score (higher = more potent) is -0.253.

Sequence TTGTTGAGCTTGAACTTGTCAC yielded a sensor-assay potency score (higher = more potent) of -0.424.

Sequence TACTCTTGGAAGTCCACCTCGT had a sensor-assay potency score (higher = more potent) of 0.392.

For the sequence TTGAACTTGTCACCCTCTTTGC, the sensor-assay potency score (higher = more potent) was -0.681.

Take TGACTTGTTGAGCTTGAACTTG: the sensor-assay potency score (higher = more potent) was -1.01.

As for TGAGCTTGAACTTGTCACCCTC, the sensor-assay potency score (higher = more potent) came to 0.664.

For the sequence TTGAGCTTGAACTTGTCACCCT, the sensor-assay potency score (higher = more potent) came out at 0.789.

TTACACATCATGGCGATGCAGG yielded a sensor-assay potency score (higher = more potent) of -0.526.

A further assay has as its target S100P. The description is as above. As to conditions: shRNA.
In the case of TGTCTTTTCCACTCTGCAGGAA, the sensor-assay potency score (higher = more potent) is -0.419.

The sequence TAATCAGAGGTACATGAGCAGG came in with a sensor-assay potency score (higher = more potent) of -1.43.

The sequence TTGCCAACAAACACTTTTGGGA gave a sensor-assay potency score (higher = more potent) of -0.0452.

TTCCACTCTGCAGGAAGCCTGG had a sensor-assay potency score (higher = more potent) of -1.03.

TACATGAGCAGGCTCAGCCTAG yielded a sensor-assay potency score (higher = more potent) of -0.833.

On to GAACTCACTGAAGTCCACCTGG, for which the sensor-assay potency score (higher = more potent) was -0.698.

On to TGGTAGCTCCTTCTCCATCAGC, for which the sensor-assay potency score (higher = more potent) was -1.75.
